Only some compounds are listed: those with a hit (about 2.4% of all), similar ones and a draw of the others.
D2 ag-1 – activates the human D2 dopamine receptor | activation, % at 2 µM | AID 485358 | P14416 | 0.53% of 340,000 active | HEK293 T-REx D2 cells, calcium flux agonist mode;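 active = activation over 3 SD above normal in the single-dose calcium agonist read, cut at about 30% in these data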
Target sequence (P14416 whole entry, looked up): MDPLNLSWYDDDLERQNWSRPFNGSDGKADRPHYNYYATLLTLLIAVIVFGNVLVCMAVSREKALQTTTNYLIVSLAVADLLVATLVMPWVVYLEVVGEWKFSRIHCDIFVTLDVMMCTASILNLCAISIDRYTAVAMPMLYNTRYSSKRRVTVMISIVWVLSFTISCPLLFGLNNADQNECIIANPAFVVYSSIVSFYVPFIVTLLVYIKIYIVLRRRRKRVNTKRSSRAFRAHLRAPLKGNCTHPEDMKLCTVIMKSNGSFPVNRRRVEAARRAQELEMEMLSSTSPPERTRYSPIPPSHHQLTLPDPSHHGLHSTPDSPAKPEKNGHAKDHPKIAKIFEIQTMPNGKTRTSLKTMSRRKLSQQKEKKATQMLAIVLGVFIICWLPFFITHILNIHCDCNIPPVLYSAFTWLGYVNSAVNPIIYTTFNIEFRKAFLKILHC
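Tetracycline-induced HEK293 T-REx cells with force-coupled D2 receptor, plated overnight at 30 C, loaded with no-wash calcium dye. After a 10 s baseline, compound was pin-added and calcium flux read kinetically for 180 s; calcium rises flagged agonists.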
D2 antagonist – antagonizes the human D2 dopamine receptor | P14416 | HEK293 TREx D2 cells, calcium flux, dopamine EC80 | inhibition, % at 10 µM | 2% of 340,000 active | AID 485344; in the data active = inhibition above about 30%; inactive = below that, where a call was filed
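Tetracycline-induced HEK293 TREx cells expressing D2 receptor forced-coupled to calcium signalling, loaded with no-wash calcium dye. Compounds added and calcium flux read 180 s, then dopamine added at EC80 and read a further 180 s.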
D2 ag-2 – human D2 receptor agonism in beta-arrestin assay; P14416; DiscoveRx PathHunter D2 beta-arrestin, luminescence, 90 min; 100% = 57 uM dopamine signal; activation, % (concentration not given with the values); 0.084% of 360,000 active; AID 624465; in the data active = activation above about 40%; inconclusive = between about 15% and that limit
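DiscoveRx PathHunter D2 beta-arrestin cells (2,100/well) attached overnight, then compound-stimulated 90 min at 37 C in HBSS/10 mM HEPES/0.1% Tween-20 buffer; beta-galactosidase complementation read by luminescence after 1 h at ambient temperature. Dopamine 57 uM final (EC100) as control.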
D2 PAM-1 – human D2 receptor positive allosteric modulation; DiscoveRx D2 beta-arrestin cells, luminescence, 90 min; 100% = 57 uM dopamine signal; potentiation, % (test concentration not listed); 0.23% of 360,000 active; in the data active = potentiation above about 50%; inconclusive = mostly about 30% to 49%
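D2 cells co-treated with compound plus 50 nM dopamine (EC20) for 90 min at 37 deg C to detect potentiation. Beta-arrestin recruitment was read as enzyme-fragment luminescence after 1 h at ambient temperature. Full response was set by 57 uM dopamine.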
D2 PAM-2 – positive allosteric modulators of human D2 dopamine receptor; potentiation, % at 10 µM; P14416; 0.34% of 340,000 active; HEK293 T-REx D2, calcium flux, EC20 dopamine potentiation;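 active = potentiation over 3 SD above the plate norm, cut at about 30% in these data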
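Cells plated with tetracycline inducer and held overnight at 30 C; calcium dye loaded 30–90 min at room temperature; baseline taken, compound added and read 180 s; EC20 dopamine then added and read 180 s.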
Each line names hits and unclear results; the compound was inactive in the other large screens.

O=C(N/N=C/c1cn(-c2ccccc2)nc1-c1cc2ccccc2o1)c1ccccc1Br	none
Cc1cc(N2CCN(Cc3nc(-c4ccc(F)cc4)oc3C)CC2)cc(C)n1	none
CCOC(=O)c1c(-c2ccccc2)oc2ccc(OCC(=O)O)cc12	D2 antagonist 33
CC(=O)Nc1ccc(S(=O)(=O)NC2(C(F)(F)F)NC(=O)N(C3CCCC3)C2=O)cc1 (stereo unspecified)	D2 PAM-2 32.9
Cc1c2cnn(CC(=O)NCC(C)c3ccccc3)c(=O)c2c(C)n1Cc1cccc(Cl)c1 (stereo unspecified)	none (no result: D2 antagonist, D2 ag-2, D2 PAM-1)
Cc1ccc(SCCC(=O)NCc2ccco2)cc1	D2 PAM-2 35.0
Cc1cccc(Cn2c(CNS(=O)(=O)c3ccc(C(C)C)cc3)nc3cccnc32)c1	none (no result: D2 antagonist, D2 ag-2, D2 PAM-1)
O=c1c2c(nc(NCCO)n1CC1CCCCC1)-c1ccccc1CC21CCCC1	none
COCCCn1c(SCc2nnc(-c3ccccc3)o2)nc2sc3c(c2c1=O)CCC3	D2 PAM-2 33
CC(=O)c1cc2c(cc1NC(=O)c1cnn(-c3ccc(C)cc3)c1-n1cccc1)OCO2	none (no result: D2 antagonist, D2 ag-2, D2 PAM-1)
CCc1ccc(CNc2ncc(-c3cccc(OC)c3)n2C)cc1	none (no result: D2 antagonist, D2 ag-2, D2 PAM-1)
Clc1ccccc1OCc1nnc(-c2ccccc2Br)o1	D2 antagonist 36
N#Cc1cc(C(=O)c2cc(F)ccc2O)cn(-c2nccs2)c1=O	D2 ag-1 116, D2 antagonist 34
CCN(CC)S(=O)(=O)c1cccc(C(=O)N/N=C2\CCCC(=O)C2)c1	none
Cc1cc(C)n2nc(SCc3ncc(-c4ccccc4)o3)nc2n1	none
COc1cccc(CNC(=O)C2CCCN(S(=O)(=O)c3ccc4c(ccn4C)c3)C2)c1OC (stereo unspecified)	none (no result: D2 antagonist, D2 ag-2, D2 PAM-1)
CC(C)Cc1nnc(NC(=O)c2cc(-c3ccccc3)nc3ccccc23)s1	D2 PAM-2 30.4
CCOc1cc2sc(N3CCC(C(=O)Nc4ccc(C)cc4C)CC3)nc2cc1Br	none (no result: D2 antagonist, D2 ag-2, D2 PAM-1)
Cc1n[nH]c(=O)c2c1nnn2Cc1ccccc1Cl	D2 antagonist 57.7
CSc1nsc(SCC(=O)Nc2ccc(C(N)=O)cc2)n1	D2 antagonist 37 (no result: D2 PAM-2)
CCOC(=O)C1CCN(CC(=O)Nc2c(C(=O)OC)[nH]c3ccc(Cl)cc23)CC1	none (no result: D2 PAM-2)
Cc1c2cnn(CC(=O)NC(C)C)c(=O)c2c(C)n1Cc1ccccc1Cl	none (no result: D2 antagonist, D2 ag-2, D2 PAM-1, D2 PAM-2)
CCCNC(=O)Cn1nc(-c2ccc(C)c(C)c2)c2cnc3ccc(OC)cc3c21	none (no result: D2 antagonist, D2 ag-2, D2 PAM-1)
O=C(CN1CCc2cc3c(cc2C1)OCCCO3)Nc1c(F)cccc1F	D2 antagonist 42
Cc1ccc(NC(=O)c2ccc(OCc3c(C)noc3C)cc2)cc1	none (no result: D2 ag-2, D2 PAM-1)
Cc1ccc(NC(=O)CSc2n[nH]c(-c3ccc(F)cc3)n2)cc1F	none (no result: D2 antagonist, D2 ag-2, D2 PAM-1)
NC(=O)C1(N2CCCCC2)CCN(c2ccc3nnc(-c4ccccc4)n3n2)CC1	D2 ag-2 inconclusive, D2 PAM-2 32
CCN(CC)CCCNC(=O)c1ccccc1NC(=O)C1=CSCCO1	none (no result: D2 ag-1, D2 antagonist, D2 PAM-2)
Cc1cccc2cc(CN(Cc3cccs3)C3(c4nnnn4C4CCCC4)CCCC3)c(=O)[nH]c12	D2 antagonist 77.5
CC1CCCCC1NC(=O)C1CCN(c2c3c(nc4ncnn24)CCC3)CC1 (stereo unspecified)	D2 antagonist 34.1
Cc1cc(=O)n2nc(N(C)CC(=O)NCc3ccccc3C)sc2n1	none (no result: D2 antagonist, D2 ag-2, D2 PAM-1)
O=C(O)CSCCc1ccccn1	D2 antagonist 53
COc1ccc(C)cc1NC(=O)CSc1nnc(-c2cc3cccc(OC)c3o2)n1N	D2 antagonist 35.1
O=C(O)C1CCCCC1C(=O)Nc1ccc(S(=O)(=O)N2CCCCCC2)cc1 (stereo unspecified)	none
Cc1cccc(NC(=O)C2CCCN2S(=O)(=O)c2ccc3nc(-c4ccccc4)[nH]c3c2)c1 (stereo unspecified)	none (no result: D2 antagonist, D2 ag-2, D2 PAM-1)
Cc1cc(C)cc(NC(=O)c2cc(S(=O)(=O)N3CCCC3)ccc2F)c1	none (no result: D2 antagonist, D2 ag-2, D2 PAM-1)
Cc1ccc(-c2nnn(CC(=O)NCCc3ccc4c(c3)OCO4)n2)cc1	D2 antagonist 30.9
COCC1CCN(C(=O)c2ccc3oc(CCCc4ccccc4)nc3c2)C1 (stereo unspecified)	D2 PAM-2 44
CCN1CCN(c2nc(Nc3ccccc3F)nc(N)c2[N+](=O)[O-])CC1	D2 antagonist 78
COc1ccc(-n2ccn(CC(=O)Nc3ccccc3C(F)(F)F)c(=O)c2=O)cc1OC	none (no result: D2 antagonist, D2 ag-2, D2 PAM-1)
CCc1cccc(C)c1NC(=O)CSc1nnc(C)o1	D2 PAM-2 37.3
O=C(c1ccco1)N(Cc1ccccc1)Cc1ccccn1	D2 antagonist 57
CCCOc1ccc(N/C=C/C(=O)c2cc(OC)c(OC)c(OC)c2)cc1	D2 PAM-1 83
CSc1ccccc1C(=O)OCC(=O)N1CCCC1=O	D2 PAM-2 51.9
N/C(COc1ccc(Cl)cc1Cl)=N\O	D2 PAM-2 32
CCCCCCCC(=O)Oc1ccc(C(=O)Nc2cc(C)on2)cc1	D2 antagonist 37.0
N#CCCN1CCN(S(=O)(=O)c2cc(Cl)ccc2Cl)CC1	D2 PAM-2 37
COc1ccc(NC(=O)C(NC(=O)C2CCC(C)CC2)C(C)C)cc1 (stereo unspecified)	none (no result: D2 antagonist, D2 ag-2, D2 PAM-1)
COc1ccc(Cl)cc1NC(=O)C1CCN(S(=O)(=O)c2ccc3c(c2)CCCN3C(=O)C2CCC2)CC1	none (no result: D2 antagonist, D2 ag-2, D2 PAM-1)
COc1ccc(C(=O)C2CCN(C(=O)c3ccco3)CC2)cc1	none
Fc1ccc(-c2noc3ncnc(N4CCCCC4)c23)cc1	none (no result: D2 antagonist, D2 ag-2, D2 PAM-1)
CCOc1ccccc1NC(=O)C(Cc1ccccc1)NS(=O)(=O)c1ccc2c(c1)oc(=O)n2C (stereo unspecified)	none (no result: D2 antagonist, D2 ag-2, D2 PAM-1)
Cc1cccc(N2CCN(C(=O)c3cccn4c(=O)c5cc(Cl)ccc5nc34)CC2C)c1 (stereo unspecified)	none (no result: D2 antagonist, D2 ag-2, D2 PAM-1)
Brc1ccccc1OCCCN1CCCCCC1	D2 antagonist 46
FC(F)Oc1ccc(/C=N/c2c(-c3ccc(OC(F)F)cc3)nc3n2CCS3)cc1	D2 PAM-2 35
COc1cc(C)nc(N2CCCC(C(=O)Nc3cc(Cl)ccc3OC)C2)n1 (stereo unspecified)	D2 PAM-2 81
Cc1ccc(S(=O)(=O)c2cn(CC(=O)Nc3ccc(F)cc3)c3cc4c(cc3c2=O)OCO4)cc1	none (no result: D2 antagonist, D2 ag-2, D2 PAM-1)
Cc1cccc(C)c1OCC(=O)NCC1(N2CCOCC2)CCCCC1	none (no result: D2 antagonist, D2 ag-2, D2 PAM-1)
COc1ccc2c(CNCCc3ccc(SC)cc3)c(C(=O)O)n(Cc3ccc(F)cc3)c2c1	none (no result: D2 antagonist, D2 ag-2, D2 PAM-1)
Cc1ccc(C(=O)NCCN2C3=NC[C@@H](Cc4ccccc4)N3C[C@H]2Cc2ccc(O)cc2)cc1Br	D2 antagonist 68.1
CCOc1cc(/C=N\NC(=O)OC(C)(C)C)ccc1OC(=O)c1ccco1	D2 antagonist 31
O=C(COC(=O)CCNS(=O)(=O)c1ccccc1F)Nc1nnc(-c2ccccc2)o1	D2 antagonist 32
CCc1c(C)sc2c1CCN(C(=O)Nc1cc(C)ccc1OC)C2c1ccc(F)cc1 (stereo unspecified)	none (no result: D2 antagonist, D2 ag-2, D2 PAM-1)

Bioassay records deposited in PubChem BioAssay by National Center for Advancing Translational Sciences (NCATS).
